Screening data (PubChem BioAssay)
An excerpt weighted towards active compounds, which were near 11% of everything screened.
BAZ2B inh: blocks human BAZ2B; AlphaScreen BAZ2B-H3K14Ac peptide displacement; Potency, µM (top dose mostly 114 µM), for the others: at the highest dose activity change, negative = inhibition, actives largely listed as inhibitors; AID 504333; 360,000 tested, 4.4% active; Q9UIF8; also: % is scaled to controls: 0 for no effect and ±100 for the full control effect; nearly all actives have a fitted effect of over 60% in size
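AlphaScreen displacement: compounds (up to 110uM) incubated 30 min at room temperature with a preformed 50 nM BAZ2B/50 nM biotinylated H3K14Ac peptide complex in PBS pH 7.4 with Tween-20. Donor and acceptor beads at 10 ug/mL final added, 20 min light-protected before reading.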
VDR inh: blocks the human vitamin D receptor | P11473 | VDR-SRC2-3 peptide fluorescence polarization, 2 h | Potency, µM, for inactives: max response, negative = inhibition, hits mostly inhibitors | 400,000 tested, 0.93% active; also: % is scaled to controls: 0 for no effect and ±100 for the full control effect
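The screen uses fluorescence polarization to detect compounds that interfere with recruitment of the SRC2-3 coactivator peptide to VDR; plates are read after 2 h at room temperature.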
G9a block: blocks human histone lysine methyltransferase G9a; Q96KQ7; G9a H3K9 monomethylation, AlphaScreen, 2 h; Potency, µM (series often up to 102 µM), without a hit: top-dose activity, negative = inhibition, hits mostly inhibitors; 350,000 tested, 8.8% active; also: % is scaled to controls: 0 for no effect and ±100 for the full control effect; nearly all actives have a fitted effect of over 75% in size
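Step 1: enzyme (final 20 nM) with compound, 15 min RT. Step 2: substrate peptide 500 nM and SAM 20 uM, 2 h RT. Step 3: anti-H3K9me1 antibody and AlphaScreen beads, 10 min, then plate read.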
HP1b chromo inh: HP1-beta chromodomain-methylated histone interaction inhibition; P83916; AlphaScreen HP1-beta / biotin-H3K9me3 peptide binding; Potency, µM (doses to about 114 µM), for the others: at the highest dose activity change, negative = inhibition, usual class: inhibitors; 390,000 tested, 0.56% active; also: nearly all actives have a fitted effect of over 70% in size
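Compound inhibition of the preformed complex between 50 nM HP1-beta and 50 nM biotinylated H3K9me3 peptide was read by AlphaScreen. Buffer was PBS pH 7.4 with 0.01% Tween-20. Incubations ran 30 min at room temperature, with 10 ug/mL donor/acceptor beads.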
PLK1 PBD block: blocks phosphopeptide binding to human PLK1 polo-box domain | AID 720504 | Potency, µM, without a hit: max response, negative = inhibition, actives largely listed as inhibitors | 360,000 tested, 2.8% active | P53350 | Plk1 PBD binding of FITC phosphopeptide, fluorescence polarization; also: series mostly up to about 57 µM; % is scaled to controls: 0 for no effect and ±100 for the full control effect; nearly all actives have a fitted effect of over 65% in size
JMJD2A Tudor: blocks the human JMJD2A Tudor domain. O75164. 390,000 tested, 4.4% active. AID 504339. Potency, µM (titrated, usually from 114 µM), inactives show at the top dose activity change, negative = inhibition, actives largely listed as inhibitors. AlphaScreen JMJD2A-Tudor / H3K4me3 peptide binding; also: % is scaled to controls: 0 for no effect and ±100 for the full control effect; nearly all actives have a fitted effect of over 50% in size
Target sequence (O75164 whole entry, looked up, the tested form may be a part): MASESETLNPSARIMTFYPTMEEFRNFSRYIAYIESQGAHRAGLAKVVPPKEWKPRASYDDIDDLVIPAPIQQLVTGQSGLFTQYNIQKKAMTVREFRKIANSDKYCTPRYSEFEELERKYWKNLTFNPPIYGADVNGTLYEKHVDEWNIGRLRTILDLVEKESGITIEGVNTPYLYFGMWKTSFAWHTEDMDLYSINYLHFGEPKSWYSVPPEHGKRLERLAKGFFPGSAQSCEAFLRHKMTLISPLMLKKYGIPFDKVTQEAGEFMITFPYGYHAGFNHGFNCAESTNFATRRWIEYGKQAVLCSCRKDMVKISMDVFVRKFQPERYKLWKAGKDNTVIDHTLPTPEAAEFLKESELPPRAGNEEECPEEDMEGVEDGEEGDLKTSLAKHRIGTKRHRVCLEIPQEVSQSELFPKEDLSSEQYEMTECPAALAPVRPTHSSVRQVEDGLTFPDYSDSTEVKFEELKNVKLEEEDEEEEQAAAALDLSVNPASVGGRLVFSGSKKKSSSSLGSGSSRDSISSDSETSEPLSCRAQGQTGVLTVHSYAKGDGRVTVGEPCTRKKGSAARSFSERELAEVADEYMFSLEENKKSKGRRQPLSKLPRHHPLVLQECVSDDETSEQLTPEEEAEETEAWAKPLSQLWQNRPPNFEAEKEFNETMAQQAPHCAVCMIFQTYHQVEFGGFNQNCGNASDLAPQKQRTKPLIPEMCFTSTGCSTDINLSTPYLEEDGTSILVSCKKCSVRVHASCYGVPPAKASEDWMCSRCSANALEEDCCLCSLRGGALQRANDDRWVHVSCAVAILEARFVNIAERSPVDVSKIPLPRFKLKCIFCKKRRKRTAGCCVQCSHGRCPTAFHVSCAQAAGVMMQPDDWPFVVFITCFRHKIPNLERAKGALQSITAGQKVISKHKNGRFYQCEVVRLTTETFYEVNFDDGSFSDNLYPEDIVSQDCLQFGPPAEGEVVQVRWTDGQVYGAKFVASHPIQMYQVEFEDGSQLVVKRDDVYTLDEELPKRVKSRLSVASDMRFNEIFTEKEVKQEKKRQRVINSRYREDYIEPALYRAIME
Active calls of the source: *; [ ] = remark or other dose. Calls follow the shape of the dose curve; as a rule, active = well fitted curve in the direction sought with a large enough effect; inconclusive = small, poorly fitted or top-dose-only effect, or another doubt; inactive = no such curve, though single readings can be large; an effect the other way counts as inactive or inconclusive. Potency is read from the fitted curve at half-maximal effect.

Results for O=C(Oc1ccccc1)N1CCC[C@@]2(CCN(c3ncccn3)C2)C1 ?
VDR inh: -8%; G9a block: -6%[12.7 µM]

How did C=CCNc1nc2ccccc2nc1NS(=O)(=O)c1cccs1 do in these assays?
BAZ2B inh: inconclusive; VDR inh: 11%; G9a block: -41%[2.33 µM]; HP1b chromo inh: 46%; PLK1 PBD block: -3%; JMJD2A Tudor: -7%

Results for CCc1cc(=O)[nH]c(SCc2nc(-c3cccc(Cl)c3)no2)n1 ?
BAZ2B inh: 8%; VDR inh: 6%; G9a block: inconclusive; HP1b chromo inh: 30%[57 µM]; JMJD2A Tudor: 6%

Results for Cc1ccc(/C(O)=C/C(=O)C(=O)NNC(=O)C(O)(c2ccccc2)c2ccccc2)cc1 ?
BAZ2B inh: 50µM*; VDR inh: -9%; G9a block: -10%[59 µM]; HP1b chromo inh: 13%; PLK1 PBD block: -4%; JMJD2A Tudor: inconclusive

What do the screens show for `O=C(CNc1cccc2ccccc12)N/N=C/C=C/c1ccco1`?
BAZ2B inh: -37%; VDR inh: -26%; G9a block: 20µM*; HP1b chromo inh: 6%; PLK1 PBD block: 0%; JMJD2A Tudor: -25%

What do the screens show for `COc1cc(CCN=Cc2cc(Cl)cc(Cl)c2O)c([N+](=O)[O-])cc1OC`?
PLK1 PBD block: -8%

Results for CN1CCN(C2=C(Cl)C(=O)c3ccccc3C2=O)CC1 ?
VDR inh: 50µM*; HP1b chromo inh: inconclusive; PLK1 PBD block: 9.5µM*; JMJD2A Tudor: 22µM*

How did Cc1[nH]n(-c2ccccc2)c(=S)c1C=NCCCN=Cc1c(C)[nH]n(-c2ccccc2)c1=S do in these assays?
BAZ2B inh: inconclusive; VDR inh: inconclusive; G9a block: 1.8µM*; HP1b chromo inh: 14µM*; PLK1 PBD block: 17µM*; JMJD2A Tudor: 2µM*

How did COc1cc(CNCc2ccc(C)cc2)cc(OC)c1OC do in these assays?
BAZ2B inh: 71µM*; VDR inh: -5%; G9a block: 28µM*; HP1b chromo inh: inconclusive; PLK1 PBD block: -10%; JMJD2A Tudor: 20µM*

How did CCS(=O)(=O)c1ccc(OC)c(N=Nc2ccc(O)c3ncccc23)c1 do in these assays?
BAZ2B inh: 8.9µM*; VDR inh: 2%; G9a block: 14µM*; HP1b chromo inh: -2%; PLK1 PBD block: 9%; JMJD2A Tudor: 40µM*

How did CCCc1cc(C(=O)Nc2sc(C(C)=O)c(C)c2C(=O)OCC)no1 do in these assays?
BAZ2B inh: -3%; VDR inh: -11%; G9a block: inconclusive; HP1b chromo inh: 6%; PLK1 PBD block: inconclusive; JMJD2A Tudor: 0%

How did COC(=O)c1ccc(CN2CCCC(CCC(=O)NCc3ccc(C)o3)C2)cc1 (stereo not given) do in these assays?
BAZ2B inh: -23%; VDR inh: -1%; G9a block: -31%; HP1b chromo inh: -17%; PLK1 PBD block: 24µM*; JMJD2A Tudor: inconclusive

How did Cc1n[nH]c(C)c1CCCCOc1ccccc1 do in these assays?
BAZ2B inh: -20%; VDR inh: -11%; G9a block: 50µM*; HP1b chromo inh: 13%; PLK1 PBD block: -25%; JMJD2A Tudor: -32%[57.1 µM]

What do the screens show for `COc1ccc(C(c2nnnn2Cc2ccc(F)cc2)N2CCN(c3ccccc3)CC2)cc1` (stereo not given)?
BAZ2B inh: -8%; VDR inh: -5%; G9a block: -2%; HP1b chromo inh: 11%; PLK1 PBD block: -1%; JMJD2A Tudor: -24%

Results for Cc1ccc(N=Cc2cc(Cc3ccccc3Cl)cc([N+](=O)[O-])c2O)c(O)c1 ?
BAZ2B inh: 25µM*; VDR inh: -14%; G9a block: 32µM*; HP1b chromo inh: inconclusive; PLK1 PBD block: inconclusive; JMJD2A Tudor: 14µM*

Results for Cn1c(=O)c2c(SCC(=O)NCC3CCCO3)nc(-c3cccc(F)c3)nc2n(C)c1=O (stereo not given) ?
BAZ2B inh: -11%; VDR inh: 7%; G9a block: 6%[59 µM]; HP1b chromo inh: 14%[57 µM]; JMJD2A Tudor: -13%

How did CC(C)C[C@@H](CNCC(=O)[C@H](CC(=O)O)NC(=O)c1[nH]cnc1C(=O)N[C@H](CN)CC(C)C)NC(=O)c1nc[nH]c1C(=O)N[C@@H](Cc1ccccc1)C(=O)O do in these assays?
VDR inh: -27%; HP1b chromo inh: -14%; PLK1 PBD block: inconclusive; JMJD2A Tudor: 50µM*

What do the screens show for `Cc1ccc(CNC(=O)C2CC(=O)N(C3CCCC3)C2)cc1` (stereo not given)?
BAZ2B inh: -4%; VDR inh: -8%; G9a block: 16%[12.7 µM]; HP1b chromo inh: 14%; PLK1 PBD block: 9%; JMJD2A Tudor: -4%

Results for COC(=O)C[C@H]1CC[C@H](NC(=O)c2ccc(F)cc2)[C@@H](CO)O1 ?
PLK1 PBD block: 5%

What do the screens show for `O=C(CSc1ccc(Cl)cc1)Nc1nnc(-c2cccc([N+](=O)[O-])c2)s1`?
BAZ2B inh: -8%; VDR inh: -9%; G9a block: 40µM*; HP1b chromo inh: 56%; PLK1 PBD block: -6%; JMJD2A Tudor: -10%

What do the screens show for `O=C(Nc1ccc(F)cc1)Nc1csc2c1CCCC2`?
BAZ2B inh: -1%; VDR inh: -2%; G9a block: -1%[59 µM]; HP1b chromo inh: 47%; JMJD2A Tudor: -11%

How did CC1=C(C(=O)Nc2ccc(C)cc2C)C(c2cccs2)n2nc(SCc3ccccc3Cl)nc2N1 (stereo not given) do in these assays?
BAZ2B inh: 1%; VDR inh: -10%; G9a block: -6%[59 µM]; HP1b chromo inh: 33%; JMJD2A Tudor: -3%

Results for COc1ccccc1N1CCN(C(=O)c2ccc3nc(-c4ccco4)c(-c4ccco4)nc3c2)CC1 ?
BAZ2B inh: inconclusive; VDR inh: 2%; G9a block: 10µM*; HP1b chromo inh: -29%; PLK1 PBD block: -3%; JMJD2A Tudor: inconclusive

How did CC(C)CCOc1ccc(C(=O)NNC(=O)CNC(=O)c2ccccc2F)cc1 do in these assays?
VDR inh: -6%; HP1b chromo inh: 16%; PLK1 PBD block: -7%; JMJD2A Tudor: -22%

Results for CCN1CCN(C(c2ccc(SC)cc2)c2c(O)cc(C)n(CCOC)c2=O)CC1 (stereo not given) ?
BAZ2B inh: -2%; VDR inh: -3%; G9a block: inconclusive; HP1b chromo inh: 9%[57 µM]; JMJD2A Tudor: inconclusive

What do the screens show for `Cc1cccc(CNC(=O)CN2C(=O)CSc3c2c(C)nn3-c2ccccc2)c1`?
BAZ2B inh: -4%; VDR inh: 7%; G9a block: 11%[59 µM]; HP1b chromo inh: -8%; JMJD2A Tudor: -14%

How did Cc1ccc(Cn2c(=O)n(CCCCC(=O)NCc3ccccc3Cl)c(=O)c3ccccc32)cc1 do in these assays?
BAZ2B inh: 2%; VDR inh: 12%; G9a block: 1%[59 µM]; HP1b chromo inh: 13%; JMJD2A Tudor: -12%

What do the screens show for `O=C(Nc1ccc(Br)cc1)c1cccc(-n2cnnn2)c1`?
BAZ2B inh: -18%; VDR inh: -10%; G9a block: -7%; HP1b chromo inh: -14%; PLK1 PBD block: -3%; JMJD2A Tudor: -9%
